# Results reported in the supplement of paper PMC8728848.
# About 410 targets per protein were measured; listed, in parts, are those with the strongest signals and a random draw of the rest.
# B1: LICBM33A (Lactococcus lactis), Q9CE94 (protein)
# chain: MKKLLTGLLVAAGLLSVSLLIKTDTVSAHGYVQSPPARGYQGQLDSQSLGWTAAFNIYGNVISNPQSLEAPKGFPECGPADGRIASANGGLGQIGDFVLDNQTSSRWKKTSISTGSNIFTWKYTAPHKTTKWHYYMTKTGWDQNAPLKHSELELIGTINHDGSPATNNLSHTINIPTDRSGYHIVLAVWDVADTSNAFYNVIDINVNNKNASSQVFGPFL
# Tests used:
# Assay in all cases: glycan array binding signal (z-score within array); higher = stronger binding
# Conditions in all cases: glycan notation: IUPAC condensed, linker removed
# [1] = target: Fuc(a1-2)Gal(b1-3)GalNAc(b1-4)[Neu5Ac(a2-3)]Gal(b1-4)Glc
# Procedure, shortened: (§1)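 Glycan array binding is given as a within-array Z-score, which can be read as non-binding when negative. The arrays, 3228 of them, came from the Consortium for Functional Glycomics database and were retained only where the protein sequence was available. Z-scores were averaged across arrays of the same protein sequence at different concentrations or buffers and across linkers.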
# [2] = target: Fuc(a1-2)Gal(b1-3)[Fuc(a1-4)]GlcNAc
# Procedure, shortened: as §1
# [3] = target: Fuc(a1-2)Gal(b1-4)GlcNAc(b1-2)[Fuc(a1-2)Gal(b1-4)GlcNAc(b1-4)]Man(a1-3)[Fuc(a1-2)Gal(b1-4)GlcNAc(b1-2)Man(a1-6)]Man(b1-4)GlcNAc(b1-4)GlcNAc
# Procedure, shortened: as §1
# [4] = target: Fuc(a1-2)Gal(b1-4)[Fuc(a1-3)]GlcNAc(b1-3)Gal(b1-4)[Fuc(a1-3)]GlcNAc
# Procedure, shortened: as §1
# [5] = target: Fuc(a1-2)Gal3S(b1-4)GlcNAc
# Procedure, shortened: as §1
# [6] = target: Fuc(a1-2)[Gal(a1-3)]Gal(b1-4)[Fuc(a1-3)]GlcNAc(b1-3)GalNAc
# Procedure, shortened: as §1
# [7] = target: Fuc(a1-2)[GalNAc(a1-3)]Gal(b1-3)GlcNAc(b1-2)Man(a1-3)[Fuc(a1-2)[GalNAc(a1-3)]Gal(b1-3)GlcNAc(b1-2)Man(a1-6)]Man(b1-4)GlcNAc(b1-4)[Fuc(a1-6)]GlcNAc
# Procedure, shortened: as §1
# Gal(a1-2)Gal = target: Gal(a1-2)Gal
# Procedure, shortened: as §1
# [8] = target: Gal(a1-3)Gal(b1-3)[Fuc(a1-4)]GlcNAc(b1-2)Man(a1-3)[Gal(a1-3)Gal(b1-3)[Fuc(a1-4)]GlcNAc(b1-2)Man(a1-6)]Man(b1-4)GlcNAc(b1-4)GlcNAc
# Procedure, shortened: as §1
# Gal(a1-3)Gal(b1-4)GlcNAc = target: Gal(a1-3)Gal(b1-4)GlcNAc
# Procedure, shortened: as §1
# Gal(a1-4)Gal(b1-4)GlcNAc = target: Gal(a1-4)Gal(b1-4)GlcNAc
# Procedure, shortened: as §1
# [9] = target: Gal(b1-3)GlcNAc(b1-2)Man(a1-3)[GlcNAc(b1-4)][Gal(b1-3)GlcNAc(b1-2)Man(a1-6)]Man(b1-4)GlcNAc(b1-4)GlcNAc
# Procedure, shortened: as §1
# [10] = target: Gal(b1-3)GlcNAc(b1-3)Gal(b1-4)[Fuc(a1-3)]GlcNAc
# Procedure, shortened: as §1
# [11] = target: Gal(b1-4)GlcNAc(b1-2)Man(a1-6)[GlcNAc(b1-2)Man(a1-3)]Man(b1-4)GlcNAc(b1-4)GlcNAc
# Procedure, shortened: as §1
# [12] = target: Gal(b1-4)GlcNAc(b1-3)Gal(b1-4)GlcNAc(b1-2)[Gal(b1-4)GlcNAc(b1-3)Gal(b1-4)GlcNAc(b1-6)]Man(a1-6)[Gal(b1-4)GlcNAc(b1-3)Gal(b1-4)GlcNAc(b1-2)Man(a1-3)]Man(b1-4)GlcNAc(b1-4)GlcNAc
# Procedure, shortened: as §1
# [13] = target: Gal(b1-4)GlcNAc(b1-3)Gal(b1-4)GlcNAc(b1-3)Gal(b1-4)GlcNAc(b1-3)Gal(b1-4)GlcNAc(b1-2)Man(a1-3)[Gal(b1-4)GlcNAc(b1-3)Gal(b1-4)GlcNAc(b1-3)Gal(b1-4)GlcNAc(b1-3)Gal(b1-4)GlcNAc(b1-2)Man(a1-6)]Man(b1-4)GlcNAc(b1-4)[Fuc(a1-6)]GlcNAc
# Procedure, shortened: as §1
# [14] = target: Gal(b1-4)GlcNAc(b1-3)Gal(b1-4)GlcNAc(b1-3)Gal(b1-4)GlcNAc(b1-3)Gal(b1-4)GlcNAc(b1-3)Gal(b1-4)GlcNAc(b1-2)Man(a1-3)[Gal(b1-4)GlcNAc(b1-3)Gal(b1-4)GlcNAc(b1-3)Gal(b1-4)GlcNAc(b1-3)Gal(b1-4)GlcNAc(b1-3)Gal(b1-4)GlcNAc(b1-2)Man(a1-6)]Man(b1-4)GlcNAc(b1-4)[Fuc(a1-6)]GlcNAc
# Procedure, shortened: as §1
# [15] = target: Gal(b1-4)GlcNAc(b1-3)Gal(b1-4)GlcNAc(b1-3)Gal(b1-4)GlcNAc(b1-3)Gal(b1-4)GlcNAc(b1-3)Gal(b1-4)GlcNAc(b1-2)[Gal(b1-4)GlcNAc(b1-3)Gal(b1-4)GlcNAc(b1-3)Gal(b1-4)GlcNAc(b1-3)Gal(b1-4)GlcNAc(b1-3)Gal(b1-4)GlcNAc(b1-6)]Man(a1-6)[Gal(b1-4)GlcNAc(b1-3)Gal(b1-4)GlcNAc(b1-3)Gal(b1-4)GlcNAc(b1-3)Gal(b1-4)GlcNAc(b1-3)Gal(b1-4)GlcNAc(b1-2)Man(a1-3)]Man(b1-4)GlcNAc(b1-4)[Fuc(a1-6)]GlcNAc
# Procedure, shortened: as §1
# [16] = target: Gal(b1-4)GlcNAc(b1-6)GalNAc
# Procedure, shortened: as §1
# Gal(b1-4)GlcNAc6P = target: Gal(b1-4)GlcNAc6P
# Procedure, shortened: as §1
# Gal3S(b1-3)GalNAc = target: Gal3S(b1-3)GalNAc
# Procedure, shortened: as §1
# [17] = target: GalNAc(a1-3)GalNAc(b1-3)Gal(a1-4)Gal(b1-4)Glc
# Procedure, shortened: as §1
# [18] = target: GalNAc(b1-4)GlcNAc(b1-2)Man(a1-3)[GalNAc(b1-4)GlcNAc(b1-2)Man(a1-6)]Man(b1-4)GlcNAc(b1-4)GlcNAc
# Procedure, shortened: as §1
# GalNAc3S(b1-4)GlcNAc3S = target: GalNAc3S(b1-4)GlcNAc3S
# Procedure, shortened: as §1
# Glc(a1-6)Glc(a1-6)Glc = target: Glc(a1-6)Glc(a1-6)Glc
# Procedure, shortened: as §1
# Glc(b1-4)Glc = target: Glc(b1-4)Glc
# Procedure, shortened: as §1
# [19] = target: GlcNAc(a1-4)Gal(b1-4)GlcNAc(b1-3)Gal(b1-4)GlcNAc
# Procedure, shortened: as §1
# [20] = target: GlcNAc(a1-4)Gal(b1-4)GlcNAc(b1-3)Gal(b1-4)GlcNAc(b1-3)Gal(b1-4)GlcNAc
# Procedure, shortened: as §1
# [21] = target: GlcNAc(b1-3)Gal(b1-4)GlcNAc(b1-3)Gal(b1-4)GlcNAc(b1-2)Man(a1-3)[GlcNAc(b1-3)Gal(b1-4)GlcNAc(b1-3)Gal(b1-4)GlcNAc(b1-2)Man(a1-6)]Man(b1-4)GlcNAc(b1-4)[Fuc(a1-6)]GlcNAc
# Procedure, shortened: as §1
# [22] = target: GlcNAc(b1-3)Gal(b1-4)GlcNAc(b1-3)Gal(b1-4)GlcNAc(b1-3)Gal(b1-4)GlcNAc(b1-3)Gal(b1-4)GlcNAc(b1-2)Man(a1-3)[GlcNAc(b1-3)Gal(b1-4)GlcNAc(b1-3)Gal(b1-4)GlcNAc(b1-3)Gal(b1-4)GlcNAc(b1-3)Gal(b1-4)GlcNAc(b1-2)Man(a1-6)]Man(b1-4)GlcNAc(b1-4)GlcNAc
# Procedure, shortened: as §1
# GlcNAc(b1-3)Man = target: GlcNAc(b1-3)Man
# Procedure, shortened: as §1
# [23] = target: GlcNAc(b1-6)Gal(b1-4)GlcNAc
# Procedure, shortened: as §1
# Kdn(a2-3)Gal(b1-4)Glc = target: Kdn(a2-3)Gal(b1-4)Glc
# Procedure, shortened: as §1
# Kdn(a2-3)Gal(b1-4)GlcNAc = target: Kdn(a2-3)Gal(b1-4)GlcNAc
# Procedure, shortened: as §1
# [24] = target: Man(a1-3)[Man(a1-6)]Man(b1-4)GlcNAc(b1-4)GlcNAc
# Procedure, shortened: as §1
# Man(b1-4)GlcNAc = target: Man(b1-4)GlcNAc
# Procedure, shortened: as §1
# Neu5Ac(a2-3)Gal = target: Neu5Ac(a2-3)Gal
# Procedure, shortened: as §1
# [25] = target: Neu5Ac(a2-3)Gal(b1-3)[Fuc(a1-4)]GlcNAc
# Procedure, shortened: as §1
# [26] = target: Neu5Ac(a2-3)Gal(b1-3)[Fuc(a1-4)]GlcNAc(b1-3)Gal(b1-3)[Fuc(a1-4)]GlcNAc
# Procedure, shortened: as §1
# [27] = target: Neu5Ac(a2-3)Gal(b1-3)[GlcNAc(b1-6)]GalNAc
# Procedure, shortened: as §1
# [28] = target: Neu5Ac(a2-3)Gal(b1-4)GlcNAc
# Procedure, shortened: as §1
# [29] = target: Neu5Ac(a2-3)Gal(b1-4)GlcNAc(b1-6)[Neu5Ac(a2-3)Gal(b1-3)]GalNAc
# Procedure, shortened: as §1
# [30] = target: Neu5Ac(a2-6)Gal(b1-4)GlcNAc(b1-2)Man(a1-3)[Neu5Ac(a2-6)Gal(b1-4)GlcNAc(b1-2)Man(a1-6)]Man(b1-4)GlcNAc(b1-4)[Fuc(a1-6)]GlcNAc
# Procedure, shortened: as §1
# [31] = target: Neu5Ac(a2-6)Gal(b1-4)GlcNAc(b1-2)Man(a1-6)[GlcNAc(b1-2)Man(a1-3)]Man(b1-4)GlcNAc(b1-4)GlcNAc
# Procedure, shortened: as §1
# [32] = target: Neu5Ac(a2-6)Gal(b1-4)GlcNAc(b1-3)Gal(b1-4)GlcNAc(b1-2)Man(a1-3)[Neu5Ac(a2-6)Gal(b1-4)GlcNAc(b1-3)Gal(b1-4)GlcNAc(b1-2)Man(a1-6)]GalNAc
# Procedure, shortened: as §1
# [33] = target: Neu5Ac(a2-6)Gal(b1-4)GlcNAc(b1-3)Gal(b1-4)GlcNAc(b1-6)[Gal(b1-3)]GalNAc
# Procedure, shortened: as §1
# [34] = target: Neu5Ac(a2-8)Neu5Ac(a2-8)Neu5Ac
# Procedure, shortened: as §1
# [35] = target: Neu5Ac9Ac(a2-3)Gal(b1-3)GlcNAc
# Procedure, shortened: as §1
# [36] = target: Neu5Gc(a2-3)Gal(b1-4)GlcNAc
# Procedure, shortened: as §1
# [37] = target: Neu5Gc(a2-6)Gal(b1-4)GlcNAc
# Procedure, shortened: as §1
binder,measurement,setting,value
B1,glycan array binding signal (z-score),[1],-0.276
same,glycan array binding signal (z-score),[2],-0.377
same,glycan array binding signal (z-score),[3],6.68
same,glycan array binding signal (z-score),[4],-0.587
same,glycan array binding signal (z-score),[5],3.62
same,glycan array binding signal (z-score),[6],-1.52
same,glycan array binding signal (z-score),[7],-0.211
same,glycan array binding signal (z-score),Gal(a1-2)Gal,-0.28
same,glycan array binding signal (z-score),[8],-0.268
same,glycan array binding signal (z-score),Gal(a1-3)Gal(b1-4)GlcNAc,-0.436
same,glycan array binding signal (z-score),Gal(a1-4)Gal(b1-4)GlcNAc,0.111
same,glycan array binding signal (z-score),[9],-0.473
same,glycan array binding signal (z-score),[10],-0.324
same,glycan array binding signal (z-score),[11],-0.512
same,glycan array binding signal (z-score),[12],0.114
same,glycan array binding signal (z-score),[13],4.11
same,glycan array binding signal (z-score),[14],6.2
same,glycan array binding signal (z-score),[15],6.18
same,glycan array binding signal (z-score),[16],-0.959
same,glycan array binding signal (z-score),Gal(b1-4)GlcNAc6P,0.236
same,glycan array binding signal (z-score),Gal3S(b1-3)GalNAc,-0.215
same,glycan array binding signal (z-score),[17],-0.96
same,glycan array binding signal (z-score),[18],-0.578
same,glycan array binding signal (z-score),GalNAc3S(b1-4)GlcNAc3S,-0.284
same,glycan array binding signal (z-score),Glc(a1-6)Glc(a1-6)Glc,0.839
same,glycan array binding signal (z-score),Glc(b1-4)Glc,-0.321
same,glycan array binding signal (z-score),[19],-0.4
same,glycan array binding signal (z-score),[20],-0.457
same,glycan array binding signal (z-score),[21],-0.307
same,glycan array binding signal (z-score),[22],4.98
same,glycan array binding signal (z-score),GlcNAc(b1-3)Man,0.023
same,glycan array binding signal (z-score),[23],-0.043
same,glycan array binding signal (z-score),Kdn(a2-3)Gal(b1-4)Glc,0.82
same,glycan array binding signal (z-score),Kdn(a2-3)Gal(b1-4)GlcNAc,-0.667
same,glycan array binding signal (z-score),[24],0.527
same,glycan array binding signal (z-score),Man(b1-4)GlcNAc,-0.147
same,glycan array binding signal (z-score),Neu5Ac(a2-3)Gal,0.406
same,glycan array binding signal (z-score),[25],3.52
same,glycan array binding signal (z-score),[26],3.37
same,glycan array binding signal (z-score),[27],1.55
same,glycan array binding signal (z-score),[28],0.435
same,glycan array binding signal (z-score),[29],-0.471
same,glycan array binding signal (z-score),[30],4.31
same,glycan array binding signal (z-score),[31],4.26
same,glycan array binding signal (z-score),[32],4.82
same,glycan array binding signal (z-score),[33],-0.512
same,glycan array binding signal (z-score),[34],-0.117
same,glycan array binding signal (z-score),[35],0.017
same,glycan array binding signal (z-score),[36],-0.141
same,glycan array binding signal (z-score),[37],-0.606
